Only some compounds are listed: those with a hit (about 4% of all), similar ones and a draw of the others.
MITF act = MITF TRPM1 promoter activation in melanoma cells; AID 588334; SK-MEL-5 TRPM1-promoter luciferase, 24 h; % of positive control, neutral wells = 0; 0.75% of 300,000 active; activation, % at 12.5 µM;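 active means mean activation of at least 80% with every replicate also reaching 80%; inconclusive means mean reaches 80% but some replicate falls short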;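 further: 0% = neutral control wells and 100% = parthenolide positive control wells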
Statin myotox sup = suppressors of simvastatin-induced myotoxicity in C2C12 myotubes. ATP luminescence, 48 h; scaled: DMSO 0, geranylgeraniol control 100. rescue of ATP level, % at 7.49 µM. 0.78% of 330,000 active;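 active means mean ATP rescue above about 67%, or every replicate alone reaching that limit, limit read from the data, passing the limit was not always enough; inconclusive means no clear call, values can overlap the other calls; inactive means mean under the limit and some replicate under it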;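 further: myotubes were challenged with 10 µM simvastatin during compound exposure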
MITF TRPM1 inh = reduces MITF-dependent TRPM1 promoter luciferase signal. SK-MEL-5 TRPM1 promoter luciferase, 24 h. inhibition, % at 12.5 µM. 0.83% of 330,000 active. AID 488899;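 active means mean inhibition across replicates of 60% or more, whatever share of single replicates reaches that level; inconclusive means some that reach 60%, reason not given; inactive means mean inhibition across replicates below 60%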
esBAF inh = SWI/SNF esBAF complex inhibition. reporter increase, % at 12.5 µM. 2% of 350,000 active. mouse ES cells, Bmi1-luciferase knock-in reporter, 24 h; 100% = twice the neutral-well signal. AID 602393; in the data active means activation above about 40%; inconclusive means no clear call, values can overlap the other calls;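 further: 0% = median of the plate's neutral control wells and 100% = double that signal; a rise in the Bmi1 reporter signal indicates esBAF inhibition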
Wnt bcat act = Wnt/beta-catenin pathway activation; Wnt/beta-catenin reporter cell assay, activator, plate reader; activation, % at 9.35 µM; 1.2% of 300,000 active; AID 743398; in the data active means activation above about 30%, passing the limit was not always enough; inconclusive means no clear call, values can overlap the other calls;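 further: 0% = neutral control wells and 100% = positive control wells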
LMP1 NFkB inh = Epstein-Barr LMP1 NF-kappaB reporter inhibition | AID 504558 | inhibition, % at 12.5 µM | LMP1-induced NF-kappaB luciferase reporter cells, luminescence | 0.69% of 350,000 active; in the data active means inhibition above about 41%; inconclusive means no clear call, values can overlap the other calls;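 further: 0% = neutral control wells and 100% = reference inhibitor control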
Ring1 derepress = de-represses Ring1 in mouse ESCs, confirming esBAF inhibition; AID 743176; mouse ESC E14, Ring1 mRNA RT-qPCR fold change; shares compounds with esBAF inh; 550 tested, under 10 active; fold change at 33 µM;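 active means Ring1 gene expression raised more than 2-fold over untreated cells in both replicates at either tested dose; inconclusive means only one replicate above 2-fold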;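 further: Ring1 transcript normalised to actin housekeeping signal by TaqMan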
esBAF Fgf4 qPCR = represses Fgf4 in mouse ESCs, confirming esBAF inhibition | shares compounds with esBAF inh | 4% of 550 active | mouse ESC E14, Fgf4 mRNA qPCR fold change; stronger effect = lower value | Fgf4 expression fold change at 33 µM;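 active means Fgf4 expression under 0.8 fold of control in both repeat measurements at one or both tested doses; inconclusive means under 0.8 fold in just a single repeat measurement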;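 further: Fgf4 transcript normalised to actin in duplex TaqMan qPCR; cells exposed to compound for 24 h before lysis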
Bmi1 derepress = de-represses Bmi1 in mouse ESCs, confirming esBAF inhibition | 550 tested, under 10 active | mouse ESE14 ES cells, Bmi1 mRNA qPCR fold; stronger effect = higher value | fold change at 33 µM | shares compounds with esBAF inh;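 active means Bmi1 expression fold change above 6 at either tested concentration, seen in replicate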
A549 tox SP = kills or reduces viability of A549 cells; cell viability change % (negative = cytotoxic), % at 25 µM, hits read low; shares compounds with esBAF inh; AID 743188; 550 tested, under 10 active; A549 cytotoxicity, plate reader; call rule not given here
HepG2 cytotox SP = cytotoxicity in HepG2 cells; plate reader; stronger effect = lower value; AID 743189; activity change, negative = inhibition, % at 25 µM; shares compounds with esBAF inh; 4% of 550 active; in the data active means activity change below about -50%
HEK293 tox SP = kills or reduces viability of HEK293 cells. shares compounds with esBAF inh. activity change, negative = inhibition, % at 25 µM, hits read low. 3% of 550 active. HEK293 cytotoxicity, plate reader; in the data active means activity change below about -38%, passing the limit was not always enough
The depositor's hits bear a star; ? = inconclusive; / = no result shown.

SMILES | MITF act | Statin myotox sup | MITF TRPM1 inh | esBAF inh | Wnt bcat act | LMP1 NFkB inh | Ring1 derepress | esBAF Fgf4 qPCR | Bmi1 derepress | A549 tox SP | HepG2 cytotox SP | HEK293 tox SP
O=C(NCc1ccccc1)c1noc2c1CCCC2 | 10 | 19 | -13 | 23 | / | -13 | / | / | / | / | / | /
COc1ccc(-c2cc(C(=O)Nc3cccnc3)no2)cc1OC | 87* | 8 | -75 | 65* | 29 | -19 | 1.4 | ? | 1.9 | -3 | -19 | 1
COc1ccccc1-c1sc2ccccc2c1-c1ccc(O)cc1 | -8 | 5 | 9 | 1 | -1 | -5 | / | / | / | / | / | /
CN(Cc1nc(-c2ccccn2)no1)S(=O)(=O)c1ccccc1 | / | / | 2 | 2 | 1 | -2 | / | / | / | / | / | /
O=C(COC(=O)c1ccccc1)NC1CCCC1 | 11 | 3 | -8 | 8 | 6 | -8 | / | / | / | / | / | /
Cc1cccc(Oc2ccc(Cl)cc2N)c1 | 49 | 1 | -46 | 72* | 7 | -34 | 1.2 | 1.1 | 1.5 | -10 | -11 | -1
CN1CCc2c(sc3nc(NN)n(-c4ccc(Cl)cc4)c(=O)c23)C1 | 0 | -26 | 7 | 6 | / | -2 | / | / | / | / | / | /
COc1ccccc1N1C(=O)S/C(=C\c2ccc(C)s2)C1=O | / | -5 | -67 | 73* | 10 | -34 | 1 | ? | 1.5 | -3 | -21 | -1
CCc1nc(SCc2ccc(Br)cc2)n[nH]1 | 63 | ? | -58 | 47* | 18 | -12 | 0.9 | 0.95 | 1.5 | -5 | -20 | -10
CCCN1[C@H](C(=O)N2CCCCC2)[C@@H](CO)[C@@H]2Cn3c(ccc(-c4ccccc4OC)c3=O)[C@@H]21 | / | -3 | / | 1 | / | / | / | / | / | / | / | /
CCc1nnc(NC(=O)CSc2nc3c(C)cccc3[nH]2)s1 | 2 | / | -4 | / | / | 0 | / | / | / | / | / | /
Cc1cc(OCC(=O)NCc2cccnc2)ccc1[N+](=O)[O-] | -7 | -11 | 6 | 6 | 1 | 5 | / | / | / | / | / | /
Cc1ccnc(NC(=O)c2ccc3c(c2)C(=O)N(CC(C)C)C3=O)c1 | 61 | -8 | -62 | 74* | 16 | -8 | 1.2 | 0.84 | 1.5 | -13 | 1 | -13
COc1ccc(N2CCN(C(=S)Nc3cccc(OC)c3)CC2)cc1 | / | 4 | 0 | -2 | -1 | -1 | / | / | / | / | / | /
CN(Cc1nc(Cc2cccc(F)c2)no1)CC1CCOCC1 | -3 | / | 1 | / | 0 | -2 | / | / | / | / | / | /
Cc1ccc(Nc2nc(Cl)nc(NC(C)(C)C)n2)cc1 | 100* | -23 | -95 | 77* | 10 | -32 | 1.1 | ? | 1.9 | 4 | -18 | -7
O=C(Cc1c(O)c2ccccc2oc1=O)c1ccc(F)cc1 | / | -20 | / | 69* | 28 | 3 | 0.86 | 0.93 | 1.5 | -14 | -33 | -6
CSc1ccccc1NC(=O)c1cc(C(C)C)on1 | / | 3 | -45 | 78* | / | -31 | 0.95 | ? | 1.6 | -11 | -31 | -11
O=C(NCc1ccncc1)c1cncc(Br)c1 | -3 | / | 1 | / | -1 | -5 | / | / | / | / | / | /
COc1cccc(-c2nc(-c3ccc(NC(=O)c4cccs4)cc3)no2)c1 | 52 | -7 | -54 | 62* | / | -19 | 1.1 | 0.86 | 1.5 | -15 | -6 | -18
CCc1ccccc1OCCCCN1CCCC1 | 6 | / | -5 | -27 | -3 | -3 | / | / | / | / | / | /
O=C(Cc1ccccc1)Nc1ccc2c(c1)OC1(CCCC1)O2 | 110* | -4 | -110 | 75* | 48* | -11 | 1.2 | 0.86 | 1.6 | -9 | -31 | -13
Cc1cc(C)c(OCCCn2ccnc2)c(C)c1 | 0 | 0 | 1 | -10 | 0 | 12 | / | / | / | / | / | /
C/C(=N\NC(=O)c1nnn(-c2nonc2N)c1-c1ccccc1)c1cccnc1 | 8 | / | -5 | / | 0 | -4 | / | / | / | / | / | /
COc1ccc(NC(=O)c2cc(-c3cccs3)on2)cc1 | 110* | 1 | -115 | 62* | ? | -14 | 0.96 | ? | 2.1 | -11 | -3 | 8
SMILES | MITF act | Statin myotox sup | MITF TRPM1 inh | esBAF inh | Wnt bcat act | LMP1 NFkB inh | Ring1 derepress | esBAF Fgf4 qPCR | Bmi1 derepress | A549 tox SP | HepG2 cytotox SP | HEK293 tox SP
O=C1C2C3C=CC(CC3)C2C(=O)N1c1ccccc1 (configuration not stated) | -13 | -7 | 11 | 3 | 1 | 3 | / | / | / | / | / | /
Cc1ccc(S(=O)(=O)NN=Cc2cc(Cl)ccc2O)cc1 | 14 | 24 | -11 | 19 | 7 | -201 | / | / | / | / | / | /
C(=NN=Cc1c[nH]c2ccccc12)c1c[nH]c2ccccc12 | / | -5 | / | 74* | 46* | -40 | 1.2 | 0.96 | 1.6 | 0 | -26 | -3
O=C1c2ccccc2C2N1CCCN2C(=O)c1sc2ccccc2c1Cl (configuration not stated) | / | 10 | / | 64* | -2 | -27 | 1 | 0.95 | 1.8 | 15 | -7 | -25
Cc1cccc(-c2noc(CCC(=O)N3CCN(c4cc(C)ccc4C)CC3)n2)c1 | 77 | -7 | -73 | 63* | 1 | -29 | 1 | 0.9 | 1.4 | 5 | 13 | -7
COc1ccccc1N1CCN(/N=C\c2ccccc2)CC1 | / | -3 | -63 | 36 | 3 | -29 | / | / | / | / | / | /
Cc1csc(SCCN2C(=O)c3ccccc3C2=O)n1 | 74 | 11 | -71 | 65* | 16 | -13 | 1.2 | 1 | 1.6 | -6 | 0 | -7
Cc1ccc(NC(=O)NC2CCCCCCC2)cc1C | 63 | 5 | -52 | 61* | 20 | -26 | 1.5 | 0.94 | 1.6 | 10 | 4 | 1
O=C(NC(=S)Nc1cc(C(F)(F)F)ccc1Cl)c1ccccc1 | -10 | -16 | 10 | 25 | / | -8 | / | / | / | / | / | /
O=C(Cn1c(/C=C/c2ccccc2)nc2ccccc21)Nc1ccc(F)cc1 | 85* | -4 | -85 | 80* | 16 | -10 | 0.99 | 1 | 1.5 | 7 | 30 | 3

Bioassay records from PubChem.
